Experimental data published in PubChem BioAssay AID485313 (National Center for Advancing Translational Sciences (NCATS), 2010).
Screen size: about 320,000 compounds; about 7,600 (2.4%) were called active. Another 3% or so got no clear call; they are omitted. Calls come from the whole dose curve; as a rule, active = well fitted activation curve with a large enough effect; inconclusive = small, poorly fitted or top-dose-only effect; inactive = no such curve, though single readings can be large or run the other way. The entries come from a sample that favours actives as a whole.

test: qHTS Assay for NPC1 Promoter Activators; conditions: Huh7 NPC1 promoter luciferase reporter, 24 h; series mostly up to 9.22 µM; activation: at the top concentration; note: nearly all actives have a fitted effect of over 60% in size;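 for activation: reporter is driven by a mutant NPC1 promoter; % of control where 0% means no effect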
Summary of the method: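 Stably transfected Huh7 (NPC1 promoter→luciferase), 1500 cells/well in Opti-MEM + 10% FBS, 2 h settle, then compound 24 h at 37 °C. Luminescence after 10 min with Amplite reagent.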
Potency is the fitted concentration of half-maximal effect.

Row | SMILES | activation | Potency
1 | Cc1cc(C(=O)COC(=O)CCCN2C(=O)c3ccccc3C2=O)c(C)n1C | -1.36% (inactive) | 
2 | Cc1cccc(NC(=O)/C=C/c2ccc3c(c2)OCO3)n1 |  | 1.41 µM (active)
3 | Cc1ccc(S(=O)(=O)N(Cc2ccc(Cl)cc2)c2ccccc2C(=O)NCc2cccnc2)cc1 | -3.62% (inactive) | 
4 | CCC[C@H]1CCCC/C=C\CCCC(=O)OCCN1C(=O)OC(C)(C)C | -2.58% (inactive) | 
5 | O=C(COC(=O)Cn1[nH]c(=O)c2ccccc2c1=O)Nc1ncc(Cl)cc1Cl | -0.303% (inactive) | 
6 | CC(C)c1ccc(S(=O)(=O)N2CCN(C(C)C(=O)NC3CCCC3)CC2)cc1 (stereo unspecified) | 4.65% (inactive) | 
7 | Cc1ccnc(-n2sc3ccccc3c2=O)n1 | 0.72% (inactive) | 
8 | COc1ccc(CNC(=O)COc2ccccc2C(=O)c2cnn(-c3ccccc3)c2)cc1OC | 26.5% (inactive) | 
9 | O=C(COC(=O)c1cccc(Cl)c1)NC1CCCCCCC1 | 0.302% (inactive) | 
10 | COc1ccc(C(=O)/C=C/Nc2ccccn2)cc1 |  | 0.1 µM (active)
11 | NS(=O)(=O)c1ccc2nc(NC(=O)C3=COCCO3)sc2c1 |  | 1.78 µM (active)
12 | COc1ccc(-c2noc(CSc3ccc(C)cc3)n2)cc1 | -2.46% (inactive) | 
13 | Cc1ccc(Nc2nc(N3CCOCC3)nc(N3CCOCC3)n2)cc1Cl | -5.97% (inactive) | 
14 | Cc1cc(CN(C)C(=O)c2cc(COc3ccc(C)c(C)c3)on2)n[nH]1 |  | 2.51 µM (active)
15 | O=C(CNC(=O)c1ccccc1)NCC(=O)OCC(=O)c1ccccc1 | -2.12% (inactive) | 
16 | COc1ccccc1OCCNC(=O)CCNC(=O)c1ccccc1Cl | 0.549% (inactive) | 
17 | N#Cc1ccc(C(=O)OCC(=O)NC(=O)NC2CCCCC2)cc1 | -1.04% (inactive) | 
18 | COc1ccc2oc(=O)c(C(=O)N3CCCc4ccccc43)cc2c1 | -5.28% (inactive) | 
19 | COc1ccc(-c2nc3n(c2Br)CCC3)cc1 |  | 2.82 µM (active)

Row | SMILES | activation | Potency
20 | COc1ccc(CS(=O)/C(Cl)=C(/Cl)C(=O)Nc2ccc(OC)nc2)cc1 (stereo unspecified) | -23.3% (inactive) | 
21 | O=C(Nc1cccc(NC(=O)c2ccccc2[N+](=O)[O-])c1)c1ccccc1Cl | -5.61% (inactive) | 
22 | CCCn1c(N)c(N(CCOC)C(=O)C2CCCC2)c(=O)[nH]c1=O | -2.43% (inactive) | 
23 | CC1(C(=O)OCC(=O)Nc2ncc(Cl)cc2Cl)CC1(Cl)Cl (stereo unspecified) | -2.2% (inactive) | 
24 | c1ccc(-c2noc(-c3cccs3)n2)nc1 |  | 0.398 µM (active)
25 | CC(=O)Oc1cccc(C(=O)Nc2ccccc2NC(=O)c2cccc(OC(C)=O)c2)c1 | -1.5% (inactive) | 
26 | COC(=O)c1ccc(C23CC4(C2)[C@H](CN(Cc2cccnc2)[C@@H]4c2ccccc2)C3c2ccc(Cl)nc2)cc1 (stereo partly specified) | -3.01% (inactive) | 
27 | O=C(Cn1nnc(-c2ccccc2)n1)NC(=O)NC1CCCC1 | -1.17% (inactive) | 
28 | COc1cc(F)c(C2=CC(=O)CC(C)(C)C2)cc1F | -2.64% (inactive) | 
29 | CC1CN/C(=C\C(=O)c2ccc(Br)cc2)C(=O)N1 (stereo unspecified) |  | 0.891 µM (active)
30 | COc1ccc(/C=N/Nc2nc3ccccc3o2)cc1OC |  | 2 µM (active)
31 | CC(Sc1nnc(C2CC2)n1C1CC1)C(=O)Nc1ccc(C(N)=O)cc1 (stereo unspecified) | -0.479% (inactive) | 
32 | Nc1ccc(-c2nnc(-c3ccccc3)o2)cc1 |  | 3.16 µM (active)
33 | CSc1ncccc1C(=O)Nc1ccc2c(c1)OCO2 | -0.125% (inactive) | 
34 | CC1CCN(C(=O)CCNC(=O)c2ccccc2)CC1 | 21.9% (inactive) | 
35 | CCCCc1ccc(NC(=S)N2CCCC(CO)C2)cc1 (stereo unspecified) |  | 1.58 µM (active)
36 | O=S(=O)(Nc1ccc(Cl)cn1)c1cnc(Cl)c(Br)c1 | -2.47% (inactive) | 
37 | CN1CCN(S(=O)(=O)c2ccc(N3CCN(c4ccccc4O)CC3)c([N+](=O)[O-])c2)CC1 | 6.04% (inactive) | 
38 | O=C(Nc1ccccc1)c1ccco1 | 23% (inactive) | 

Row | SMILES | activation | Potency
39 | O=C(NCCCN1CCN(c2ccc(F)cc2)CC1)Nc1ccc([N+](=O)[O-])cc1 | -1.46% (inactive) | 
40 | Cc1ccc(C(CC(=O)O)NC(=O)c2ccc(S(=O)(=O)N3CCCC3)cc2)cc1 (stereo unspecified) | -3.14% (inactive) | 
41 | Cc1ccc(NC(=O)c2cccs2)cc1S(=O)(=O)N(C)C | 1.03% (inactive) | 
42 | CCC(=O)Nc1ccc(C(=O)Nc2cc(C)on2)cc1 | 11.6% (inactive) | 
43 | CC(=O)Nc1ccc(/C=C/C(=O)c2ccccc2)cc1 |  | 2.51 µM (active)
44 | O=C(CNC(=O)c1ccccc1Br)NCCSc1ccc(Br)cc1 | -2.8% (inactive) | 
45 | O=C(CNS(=O)(=O)c1ccc2ccccc2c1)Nc1ccc(F)c(F)c1F | -5.75% (inactive) | 
46 | CCn1nc(C(=O)NNC(=O)C2CSC3(C)CCC(=O)N23)c2ccccc2c1=O (stereo unspecified) | -1.9% (inactive) | 
47 | Cc1ccccc1OCC(=O)Nc1ccc(N2CCN(C(=O)C(C)C)CC2)c(Cl)c1 | -14.2% (inactive) | 
48 | O=S(=O)(Nc1cc(Cl)ccc1N1CCOCC1)c1ccccc1Cl | 0.364% (inactive) | 
49 | O=C(CN1CCCSc2ccccc21)N1CCN(S(=O)(=O)c2cccc(F)c2)CC1 | -1.09% (inactive) | 
50 | Nc1ccn(C2CC(O)C(CO)O2)c(=O)n1 (stereo unspecified) | -1.6% (inactive) | 
51 | Nc1ncnc2c1c(I)cn2[C@@H]1C[C@H](N)[C@@H](O)[C@H]1O | -21.1% [at 46.1 µM] (inactive) | 
52 | Cc1cc(/C=C(/C#N)C(=O)Nc2ccc(Cl)cc2)c(C)n1-c1cccnc1 | 11.6% (inactive) | 
53 | Cc1ccc(C)c(C(C)NC(=O)C2CCCO2)c1 (stereo unspecified) | -4.88% (inactive) | 
54 | COc1ccc(Cl)cc1NC(=O)CN(C)CC(=O)Nc1ccc2c(c1)OCO2 | -2.45% (inactive) | 
55 | Cc1ccccc1NC(=O)C1CCN(C(=O)NC2CCCCC2)CC1 | -1.28% (inactive) | 
56 | O=C(CCC(=O)c1ccccc1)NCc1cccc(C(F)(F)F)c1 | -2.76% (inactive) | 
